Bioassay records: PubChem BioAssay, Sanford-Burnham Center for Chemical Genomics
TRAIL sens C8 – caspase-8 TRAIL sensitization; inhibition (viability loss, TRAIL sensitization), % at 10 µM; AID 624354; NB7+C8 cells + TRAIL, ATPlite viability luminescence; 1% of 360,000 active;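 active = compounds causing at least 50% loss of cell viability in the single-dose screen, relative to plate controls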
PPC-1+TRAIL kill – compounds killing PPC-1 cancer cells with TRAIL present (potentiator screen, no TRAIL-free arm); PPC-1 cells + TRAIL, ATPLite viability luminescence; cell killing (% activity), % at 4 µM or 5 µM; 0.41% of 220,000 active; AID 1443;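 active = cell killing above 50% in the first pass at 4 µM, then a duplicate retest at 5 µM averaging 50% or more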;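 note: plate controls were cells with TRAIL plus DMSO for no effect and medium-only wells lacking cells for full effect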
CF NFkB block – cystic fibrosis NF-kB activation inhibition; KKLEB NF-kB-GFP reporter, PAF-induced, GFP fluorescence overnight; inhibition, % at 5 µM; 0.86% of 360,000 active;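 active = at least 50% inhibition at 5 µM, scaled per plate between neutral and stimulator controls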;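 note: PAF is a Pseudomonas aeruginosa culture filtrate used as stimulus; plate controls were PAF-stimulated DMSO wells for no effect and unstimulated DMSO wells for full effect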
KKLEB tox – reduces viability of KKLEB cystic fibrosis airway cells; KKLEB CF airway cells viability, ATPlite luminescence, overnight; stronger effect = lower value; cells stimulated with P. aeruginosa culture filtrate; activity change (cytotoxicity), % at 5 µM; 0.36% of 360,000 active;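 active = corrected activity change at or below -50% at 5 µM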
Peg3 promoter – inhibitors of Peg3 promoter; inhibition, % at 20 µM; HeLa PEG-Prom luciferase reporter, luminescence, overnight; 1.7% of 360,000 active;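 active = inhibition of at least 50% at 20 µM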
HIF-2a inh – inhibitors of HIF-2a | AID 624352 | 0.72% of 360,000 active | inhibition, % at 18.8 µM | 786-0 RCC cells HIF-2a reporter, luciferase luminescence, overnight;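 active = inhibition of the luminescence signal of 40% or more relative to plate controls, in a single-dose primary screen at 18.75 µM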
An asterisk follows results filed as active. Rows were chosen to be rich in hits. Some 3.1% of all compounds tested hit in one or more screens of this group.

CC(C)(C)OC(=O)NCc1ccc(NC(=O)c2nc[nH]c2C(=O)Nc2cc(Br)ccc2F)cc1 was read as TRAIL sens C8 12, CF NFkB block 12, KKLEB tox -39, Peg3 promoter 14 and HIF-2a inh -1.
Screening CC(C)(C)OC(=O)NCc1ccc(NC(=O)c2nc[nH]c2C(=O)NCCCNC(=O)c2[nH]cnc2C(=O)Nc2ccc(CNC(=O)OC(C)(C)C)cc2)cc1 returned TRAIL sens C8 83*, CF NFkB block 40, KKLEB tox 7, Peg3 promoter 78* and HIF-2a inh 16.
CCc1nnc(NC(=O)C2Cc3ccccc3CN2S(=O)(=O)c2cccs2)s1 (stereo not drawn) was read as TRAIL sens C8 21, PPC-1+TRAIL kill 21, CF NFkB block 3, KKLEB tox -15, Peg3 promoter -159 and HIF-2a inh -161.
For CC(NCC(O)COC1CCC(C(C)(C)C)CC1)c1ccccc1 (stereo not drawn) the results were TRAIL sens C8 4, PPC-1+TRAIL kill -18, CF NFkB block 6, KKLEB tox -8, Peg3 promoter 64* and HIF-2a inh 10.
`Cc1ccc2c(c1)N(C(=O)CCC(=O)NCc1cccnc1)CC(C)O2` (stereo not drawn) gave TRAIL sens C8 -7, CF NFkB block 0, KKLEB tox -13, Peg3 promoter 1 and HIF-2a inh 15.
Screening C[C@H]1CN[C@H](CCO)/C1=C\c1ccccc1 returned TRAIL sens C8 3, CF NFkB block -28, KKLEB tox 7, Peg3 promoter 3 and HIF-2a inh -13.
`Nc1nc(-c2ccc(NC(=O)c3ccco3)cc2)cs1` gave TRAIL sens C8 74*, CF NFkB block -13, KKLEB tox -3, Peg3 promoter -70 and HIF-2a inh -144.
Screening Cc1cc(C)cc(C(O)c2ncc(-c3ccccc3Cl)[nH]2)c1 (stereo not drawn) returned TRAIL sens C8 -8, CF NFkB block 16, KKLEB tox -9, Peg3 promoter 7 and HIF-2a inh 5.
Screening COc1cccc(N=Nc2ccc3ccccc3c2O)c1 returned TRAIL sens C8 57*, CF NFkB block -18, KKLEB tox -30, Peg3 promoter -114 and HIF-2a inh -73.
COc1cc(NC(=O)C2CCC(CNS(=O)(=O)c3csc(C(N)=O)c3)CC2)cc(OC)c1 (stereo not drawn) was read as TRAIL sens C8 -19, CF NFkB block -16, KKLEB tox 0, Peg3 promoter 11 and HIF-2a inh 9.
`Cc1ccc(S(=O)(=O)Cc2cc(F)c([N+](=O)[O-])cc2[N+](=O)[O-])cc1` gave TRAIL sens C8 65*, CF NFkB block -2, KKLEB tox 4, Peg3 promoter 117* and HIF-2a inh 15.
Screening O=C(COc1ccccc1)NNc1nc2c(F)cc(F)cc2s1 returned TRAIL sens C8 -12, PPC-1+TRAIL kill 9, CF NFkB block 6, KKLEB tox -9, Peg3 promoter 13 and HIF-2a inh 7.
`Cc1ccc2c(Cl)cc(Cl)c(O)c2n1` gave TRAIL sens C8 15, CF NFkB block 52*, KKLEB tox -35, Peg3 promoter 46 and HIF-2a inh 6.
`CCOc1ccc(-c2cc(C(=O)N/N=C(\C)c3cccnc3)c3ccccc3n2)cc1` gave TRAIL sens C8 68*, CF NFkB block -8, KKLEB tox -10, Peg3 promoter -240 and HIF-2a inh -200.
Screening COc1ccc(CN2CCN(c3ccc(F)cc3)CC2)c(OC)c1OC returned TRAIL sens C8 11, PPC-1+TRAIL kill 2, CF NFkB block -2, KKLEB tox 5, Peg3 promoter 18 and HIF-2a inh 23.
`OCC1OC(n2cnc3c(NCc4ccccc4O)ncnc32)C(O)C1O` (stereo not drawn) gave TRAIL sens C8 76*, CF NFkB block 30, KKLEB tox -54*, Peg3 promoter 71* and HIF-2a inh -25.
`Cc1ccnc2nc(C(=O)OC(C)C(=O)NCc3ccccc3)nn12` (stereo not drawn) gave TRAIL sens C8 -8, CF NFkB block -4, KKLEB tox -2, Peg3 promoter 5 and HIF-2a inh 8.
Screening Cc1ccc2nsnc2c1NC(=O)CCl returned TRAIL sens C8 0, PPC-1+TRAIL kill -4, CF NFkB block -12, KKLEB tox 3, Peg3 promoter 5 and HIF-2a inh 7.
`O=C1C=CC(=O)N1c1ccc2c(c1)Cc1cc(F)ccc1-2` gave TRAIL sens C8 5, CF NFkB block 26, KKLEB tox -12, Peg3 promoter 97* and HIF-2a inh -5.
For CC(=O)OC[C@]12CC[C@H]3[C@@](C)(CC[C@H]4C(C)(C)CCC[C@]34C)[C@@H]1CC(C1=CC(=O)OC1O)O2 (stereo partly drawn) the results were TRAIL sens C8 84*, CF NFkB block 92*, KKLEB tox -81*, Peg3 promoter 105* and HIF-2a inh 89*.
Screening CNc1c2cccc(C)c2nc2c(C(=O)NCCN(C)C)cccc12 returned TRAIL sens C8 74*, CF NFkB block 95*, KKLEB tox -39, Peg3 promoter 108* and HIF-2a inh 62*.
Screening CN1CC(c2ccccc2)C2(SC(=S)N(Cc3ccco3)C2=O)C12C(=O)Nc1ccccc12 (stereo not drawn) returned TRAIL sens C8 50*, PPC-1+TRAIL kill 18, CF NFkB block 4, KKLEB tox -24, Peg3 promoter 47 and HIF-2a inh 19.
`Cc1cc([N+](=O)[O-])nn1Cc1ccc(C(=O)N/N=C/c2ccc(O)cc2O)cc1` gave TRAIL sens C8 14, PPC-1+TRAIL kill 31, CF NFkB block 24, KKLEB tox -18, Peg3 promoter 56* and HIF-2a inh -2.
CCCCN(CC)Cc1ccc(CNC(=S)Nc2c(C)cc(C)cc2C)o1 was read as TRAIL sens C8 -1, PPC-1+TRAIL kill 8, CF NFkB block -8, KKLEB tox 0, Peg3 promoter 6 and HIF-2a inh 12.
For O=c1c2ccccc2ncn1C1CCCCC1 the results were TRAIL sens C8 4, PPC-1+TRAIL kill 5, CF NFkB block 9, KKLEB tox -11, Peg3 promoter -29 and HIF-2a inh -14.
Screening COc1ccc(NC(=O)CCCOc2ccc(C)cc2)cc1S(=O)(=O)N1CCCCC1 returned TRAIL sens C8 18, CF NFkB block 27, KKLEB tox -6, Peg3 promoter 10 and HIF-2a inh -3.
Screening COC(=O)[C@@]1(C)[C@H]2C(=O)N(Cc3ccccc3)C(=O)[C@H]2[C@H]2CN=C(SCc3ccc(C#N)cc3)N21 returned TRAIL sens C8 -1, CF NFkB block -12, KKLEB tox 0, Peg3 promoter 4 and HIF-2a inh 10.
